Here are results for 40 sequences from the OligoGym collection.
Further: reference of the scale not given here.

The first assay deals with HOXA6. The assay can be described thus: pooled miR-30 sensor sort-seq; sequence = guide strand. The following applies: shRNA.
The sequence TTGATGAGCTTGTTTTCCTTTT registered a sensor-assay potency score (higher = more potent) of -0.78.
Still for that read-out and setting: as for TGTACTTCCGGTCGGCGCCTTC, the figure is -0.845; as for TTGGACTGTTGGTAGAAACAAG, -1.21.

A further assay deals with HOXD12. Described as above. The following applies: shRNA.
The sequence TTTGACTTGCTGGTCGCTGAGG had a sensor-assay potency score (higher = more potent) of -0.827.
Still for that read-out and setting: as for TTAGCCTGCTCTTCGGGTCCGT, the figure is -0.755.
The same measure, in the same setting: for TTGACTTGCTGGTCGCTGAGGT the value was 0.586; for TGGAGAAGTAGAAAGAGTCTGG, -0.0412.
In the case of TATTGGACAATTCCTTGCGTTT, the sensor-assay potency score (higher = more potent) is -1.31.
Take TTGCTGGTCGCTGAGGTTCAGC: the sensor-assay potency score (higher = more potent) was -1.6.
Still for that read-out and setting: as for TTGGTGTCGTCCTTGAAGCCAG, the figure is -0.854; as for ATTTTGACTTGCTGGTCGCTGA, -0.889.
TAGGGTTTCCGCTTCTTGCGGG yielded a sensor-assay potency score (higher = more potent) of -0.0363.
On the same count and under the same terms, for TGTCATGTTCAAGTTGAGCGGG the value was -0.623.

A further assay deals with HOXD4. The assay is described as above. The settings on record: shRNA.
In the case of TCGGACTGACTGTAGGCCCGGG, the sensor-assay potency score (higher = more potent) was -0.239.
Same read-out and setting: as for TTATGTTCTCAGTAGCTCCTGC, the figure is 0.0954; as for TAGTGTTGGGCAGCTTATGATC, -1.61.
TTGGGGTCCACATACTTGGAGT returned a sensor-assay potency score (higher = more potent) of -0.994.
TAAAATGAAATTCTTTTTCCAG registered a sensor-assay potency score (higher = more potent) of -0.413.
In turn, TTTTTCCAGTTCTAGGACTTGC returned a sensor-assay potency score (higher = more potent) of -0.495.
Still for that read-out and setting: for TTATGATCTTTTTTCCACTTCA the value was -0.3; for TGCACCTTCTTCATCCAGGGGT, -0.0453.
In turn, ATGATCTTTTTTCCACTTCATC had a sensor-assay potency score (higher = more potent) of -1.7.
Same read-out and setting: as for TAGGACTTGCTGCCGGGTGTAG, the figure is -1.46; as for TTCTTTTTCCAGTTCTAGGACT, -0.804.

In a further assay the target is HP1BP3. Described as above. The settings on record: shRNA.
Consider TTCTGAACCACAACAAAACTTC, for which the sensor-assay potency score (higher = more potent) is -0.196.
In turn, TACTGAGACACATATTTCCTGA showed a sensor-assay potency score (higher = more potent) of -0.347.
In the case of TCTTCGGAAACAGAACTCCTGG, the sensor-assay potency score (higher = more potent) is -0.507.
TTGATTTCTGAACCACAACAAA showed a sensor-assay potency score (higher = more potent) of -1.61.
On the same count and under the same terms, for TTTTCGAATAGCAACCACTGAT the value was -0.782; for TTCTTCTGCAACCTTCTCTTAG, -0.784; for TTCCTCTGAACTTATGTCTGGT, 0.357.
Sequence TAAGATTGCATCCATCTTGGGA yielded a sensor-assay potency score (higher = more potent) of -0.272.
Sequence TTCGGAAACAGAACTCCTGGGC showed a sensor-assay potency score (higher = more potent) of 0.0322.
As for TAGACTGATCTTTCTCATCCTT, the sensor-assay potency score (higher = more potent) was 0.288.
On the same count and under the same terms, for TATCTTCTACCTTCTCACCTAA the value was -0.313.

The target in a further assay is HPD. Described as above. The following applies: shRNA.
Sequence TTTGATTACATGGCTGACCACC came in with a sensor-assay potency score (higher = more potent) of -0.613.
Same read-out and setting: as for AAACTTGTCTTGCTCTACCCAG, the figure is -0.591; as for TTGAACAGTGAGTTGAAGTTGC, 0.599.
Same read-out and setting: for TGCTGCAGTAGAATGACGCGGC the value was -0.159.
Same read-out and setting: for TTTCTCGTCGTAGTCCACCAGG the value was -0.901.
